# About 13,000 (27%) of roughly 48,000 compounds showed an effect of 50% or more. The list shows a part of the results.
# Tested on: Wolbachia pipientis
# Experiment: Anti-Wolbachia Cell-Based Screen
# Type: functional
# Parameters: scale not given: in the data most compounds retested in dose-response had high values
# Settings: 5 µM
row,Structure (SMILES),Percent Effect
1,CC1=CC(C)(C)N(CN2C(=O)c3ccccc3C2=O)c2ccc(C)cc21,-18.46%
2,Cc1cn2c(n1)CCC(NC(=O)CCC(F)(F)F)C2 (configuration not stated),10.47%
3,O=C(O)C(F)(F)F.O=S(=O)(C1CC1)N1CCc2ncnc(-c3ccncc3)c2CC1,-12.42%
4,CCCc1nc(C)cc(NC(C)Cc2cnccn2)n1 (configuration not stated),10.99%
5,CN(CCO)Cc1nnc(C2CCN(C3CCCCC3)CC2)n1C,6.504%
6,Cc1cccc(CN2CCN(C(=O)c3cccnc3O)CC2)c1,-8.356%
7,CN1N=C(C(=O)N(Cc2ccco2)C2CCCC2)CCC1=O,120.9%
8,CC(=O)NCCOc1c(C)cccc1C,-5.514%
9,Cc1cc(NC(=O)Cn2ccccc2=O)n(C)n1,-5.406%
10,Cc1cc2n(n1)CC(CNCc1cnn(-c3ccccc3)c1)CN2 (configuration not stated),-14.73%
11,CNC(=O)CC1c2cccnc2C(=O)N1Cc1ccccc1 (configuration not stated),136.6%
12,Cc1cccc(-c2nnc(C(C)N3CCn4c(C)nnc4C3)o2)c1 (configuration not stated),3.143%
13,Cc1cc(C[C@@H]2CCC[C@H]2NCc2ccccc2F)on1.O=C(O)CC(O)(CC(=O)O)C(=O)O,109.7%
14,CN(C)Cc1cc(CC2(NCc3ccc(C#N)cc3)COC2)no1,1.695%
15,COCCn1cc(C(=O)N2CCCC2c2cnn(C)c2)ccc1=O (configuration not stated),-26.74%
16,CSCCN1CCC(NC(=O)OC(C)(C)C)CC1,-0.645%
17,CC(=O)NCc1nc(CC(C)C)nn1-c1cccc(C)c1,-6.896%
18,Cc1csc(Nc2nccnc2C2CCCN2C(=O)C(C)C)n1 (configuration not stated),0.9263%
19,CN(Cc1ccon1)C(=O)C1CC(=O)N(Cc2cccnc2)C1 (configuration not stated),3.448%
20,CC1CN(c2ccc(CNC(=O)NCCO)cn2)CCO1 (configuration not stated),-1.494%
21,Cn1cc(N2CC3(CCN(S(C)(=O)=O)C3)CC2=O)cn1 (configuration not stated),-6.805%
22,O=C(NC1CC1)[C@H]1CC[C@@H]2[C@@H](CCN2CCOCc2ccccc2)O1.O=C(O)C(F)(F)F,6.133%
23,CN(Cc1cnn(C)c1)C(=O)NCc1csc(Br)c1,2.853%
24,COc1cc2nc3n(c(=O)c2cc1OC)CCN(C(=O)C(C)(C)C)CC3,130.5%
25,Cc1nccn1CCCC(=O)N1CCCN(c2cccnn2)CC1,66.22%
26,COc1cccn(Cc2nnc(-c3cccc(F)c3)o2)c1=O,-11.98%

row,Structure (SMILES),Percent Effect
1,COc1ncccc1NC(=O)N(Cc1ccccn1)C1CC1,99.69%
2,O=C1CCCN1C1CCCN(CCn2cc(Cl)cn2)C1 (configuration not stated),92.68%
3,CCN1CCCC(NC(=O)c2ccc(C)[nH]c2=O)C1 (configuration not stated),104.5%
4,Cc1csc(C(C#N)C(=O)Nc2ccccc2)n1 (configuration not stated),-10.65%
5,CCC(C)c1noc(C2CCN(C(=O)c3cccnc3)CC2)n1 (configuration not stated),-14.35%
6,Cn1cc(-c2csc(N3CCSCC3)n2)cn1,-8.104%
7,Cc1nccn1CCN(C)c1nc(-c2cccnc2)nc2c1CCNC2,2.372%
8,O=C(c1ccc2c(c1)COC2)N1CCCC(n2cncn2)C1 (configuration not stated),130%
9,NC(=O)CCOc1ccc(NC(=O)c2ccccc2OC(F)F)cc1,5.121%
10,CC(NCc1cnc(C2CCC2)s1)c1ccc(-n2cncn2)cc1 (configuration not stated),-68.33%
11,CSc1ccc(C)c(C(=O)N2CCCC(n3cncn3)C2)c1 (configuration not stated),94.98%
12,Cc1ccc(C(=O)N(C)CC(=O)Nc2cccc(C)n2)cn1,-9.643%
13,Cc1cc(C)n(CC2CCCCN2CC(=O)Nc2c(C)n[nH]c2C)n1 (configuration not stated),1.6%
14,O=C(CCCOc1ccc(F)cc1)N1CCCC(n2cccn2)C1 (configuration not stated),-3.272%
15,CN1CCN(c2ncnc3c2CCN(S(=O)(=O)C2CC2)CC3)CC1.O=C(O)C(F)(F)F,114.5%
16,CNC(=O)N1CCC2(CC1)c1ncc(-c3cccc(F)c3)n1CCN2C.O=C(O)C(F)(F)F,101.8%
17,Cn1cccc1-c1nnc(C2(c3ccc4c(c3)OCO4)CCOCC2)o1,-12.47%
18,NC(=O)c1cccc(CNC/C=C/c2ccccc2)c1,-6.459%
19,Cc1nnc(NCCc2nc3ccc(F)cc3n2C)c(C#N)c1C,-11.69%
20,CN1CCCCC12Cc1ccccc1CN(C(=O)C1CCCC1)C2 (configuration not stated),124.9%
21,Cc1noc(NC(=O)c2ccc(Br)s2)n1,1.553%
22,O=C(c1nc(=O)[nH]c2ccccc12)N1CCCC(CC2CC2)(C(=O)O)C1 (configuration not stated),-2.768%
23,O=C(NCCCn1cccn1)c1csc2c1CCCC2,-1.067%
24,CC(=O)N1CCN(c2nc3c(cnn3C(C)(C)C)c(=O)[nH]2)CC1,-9.111%
25,CN(C)CCn1c2c(ccc1=O)CC(NCc1cccnc1)CC2.O=C(O)C(F)(F)F.O=C(O)C(F)(F)F.O=C(O)C(F)(F)F (configuration not stated),-9.426%
26,CCCc1noc(CS(=O)(=O)CC(=O)NC(C)CCC)n1 (configuration not stated),14.1%

# Reference: ChEMBL document CHEMBL3988442, “University of Dundee, Small-Polar-MMV Screening Library” (2021)
